Laboratory results: PubChem BioAssay AID1508600 (Functional Genomics Laboratory (NCATS/FGL), 2020)
Among all 53,000 sequences or so, about 3,700 (7%) were called active. This is one part of a sample in which actives are shown more often than they occur.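 Rule for the calls: active = gene knockdowns whose robust z-score for IL-1 alpha signal is at least 2 or at most -2, so actives lie on both sides; inactive = the rest.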

Test: Components of the Cytosolic LPS Sensing Pathway: Gene Identification via Genome-wide siRNA Screen;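 note: robust z of the log signal after scaling to non-targeting control siRNA wells of the plate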
Details: RAW264.7 macrophages, IL-1a HTRF, actives lie on both sides, screened at 100 nM (by protocol), cells primed 5 h with Pam3CSK4 first
Procedure, shortened: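 Using IL-1a HTRF as read-out, the screen measured release from RAW264.7 cells after 48h siRNA knockdown (100 nM), 5 h Pam3CSK4 priming and 24 h cytosolic LipidA. Values were expressed relative to negative-control wells as robust z-scores.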

z-score, active:
GGACGAUCAUGACAAGAUGTT against Psmb2 -2.35, CGACCUAUUAGAGAGCAACTT against Zfp248 2.58, GCCACUCAUAUUGAUCCAUTT against Prss34 -2.31, GGAGUUCAUUGAUCAUUCUTT against Ndufb5 2.21, GCUGGUCUUUCAAGUCAAGTT against Stat5b 2.62, GGAAUCAGUGACCUUUUUCTT against Arf2 -2.05, GGCAUUUCAACUGGACCCATT against Lamb1 -2, GGAGCUGAAGCCAUUCAACTT against Gpx6 2.08, CCAACAUCGAGCUAGCCACTT against Psma5 -2.28, GAAUUGUCUUACUUGGAAATT against Gimap4 2.05, GCAUAUUGUGCGACUUUUCTT against Utp15 -2.16, GGAAGGAUAUGAGAAUUUCTT against Nt5c3 2.51, GCAGAACUUGACCACUGCCTT against Defb2 2.58, CGACUACAAUGGGCUCAAGTT against Kifc3 -2.1, CGUCCAGUAUACGCUGGUUTT against Cdc45 5.41, GGCAGCUGUAGAGGUGUUCTT against Haus7 2.36, GGAGCAUUAUAUCAAUCCUTT against Zfp111 2.16, GCCGGAAUCCUGUGGAAUCTT against Kat14 6.46, CGUCUAUCUUGGAUUACUATT against Dll1 2.11, GGAUAUCCGUGAGAUUUCATT against Timm9 3.7

z-score, inactive:
GCUGAUUGCCUCGGAGAAUTT against Shmt1 -0.0766, GGUUCUAGGACCUAUUUUGTT against Cep57 1.87, GCUCUUACAUAGAACUUUGTT against Tpbg -0.218, GCUACUAUGUGCCCUGAUATT against Ms4a7 -0.458, GGAUGUACAAUAAUUGGGATT against Pramel39 1.45, GGCAAUAAUCUUAGAGGUUTT against 9530068E07Rik 0.499, GGUUCAUCUUUCAAAUCUATT against Kpna4 -0.676, GCUAAGCACAAUGUGUACATT against Dus4l -0.633, CCUACUCGUAUAAUCUUCUTT against Ago3 0.496, GGUCCAGAGAAUGUUAUUATT against Spinkl 0.263, GCAUGACAGGAAACUCUCUTT against Olfr1308 -0.825, GGAUCUAAGCCUGUUGUGATT against Zfp647 -0.82, GCCGAGAUGGUCAUAAGCUTT against Rbbp5 1.99, GGCUUCCUCAUCGAUAUAATT against Ccnh 0.21, GGGAUUUUGUACAUUUUUGTT against Egln3 1.51, GCAGUUACGUUAGUUAAUATT against Plekha1 1.1, GGAAUACAUAGCACACGGUTT against Apba2 1.06, GGCAAUAGCUACACCUUCATT against Csf1r 1.9, GGAGCCUAUCGCUUUACUCTT against Vps16 1.18, GGACCAUGAGACGAUGGGATT against Dysf 0.167, GCUGAUUAACCCUCAGUAUTT against Gpc6 -0.531, CCUACACUAAAAUUCACCATT against Muc15 -0.549, GGUUUGAAGUGUUGACAUUTT against Fam126a -0.474, GCAGGGAGGCAUCUUCUUUTT against Olfr3 -0.22, GGUCCUACAAAAAGAUGGATT against Mettl7b -0.536, UGGUCACCUUUCUCUUAUUTT against Tas2r140 -0.575, GGUGCCAGAUGUCAAGAAATT against Rpn2 -0.685, GGACAUUAACGAGCUGAACTT against Ube2m 0.67, GCUUUUGCCCGAUGGAUUUTT against Plpp3 0.136, GACGCAGAUGGUAUUUUUUTT against Orm2 1.24, GGAGUAGCUGAAUCUGAAGTT against Atp5e 1.57, GGAUGCUUGUGCAAAGAUGTT against Anks1b 0.862, GGCUUUUCUGGCUAUCCACTT against Anxa7 -0.774, GGUCUGUGACGAGAAGCUATT against Rab4a -1.43, GGGCAUGAAUGGUUACUUATT against Mllt6 1.24, GAAAAAUCAUGAAGCCAUATT against Olfr203 -0.0109, GGAGUUAAACCACUCAAGATT against Ceacam11 -0.262, GGCUUCGCUCUGGUUUACUTT against Rap1b 0.323, GCAUCCUUUGUCGAAGUGGTT against Clec18a -0.495, GGCGUAUGCAGAAUUCUACTT against Cox6c -0.0709, GGCUUACACAAAAAUCUGUTT against Camk2d -0.36, GGUUUCAUUUUUCGAGGAGTT against Cit -0.269, CCUCCAGAUAAGAAUGUGCTT against Fnip1 -1.34, CCAACUAAUCCCAUAUUCCTT against Tmem43 0.0511, GGUACUUAUGUGGAUUGGATT against Rint1 -0.272, CCUGGUACAAUCAAACUGCTT against Rnf222 0.516, CCAGCUUUUACCUAAUACCTT against Ggt1 0.0683, GCAUAGCCACAAGGUUAAUTT against Nat8f4 0.35, GGAGAGCAAAUUAAGUUCATT against Erc1 1.01, GGGAGUUUCAGACCAGUGUTT against Atp5g3 -0.097, GGUCUUCAACCCUGUUUGGTT against Gpsm3 0.329, CGGUAUCACGGUUAUCCUUTT against Olfr215 0.932, GGACAAAAGCAAAGAAAAGTT against R3hdm2 -0.822, GCCUCACAGAUUGAUAAUATT against Akt3 -1.23, GGAUAUCACCUUCGAGAUATT against Ankrd7 -0.0496, GGAAAAUACAGCGCGAAUUTT against Nexn 1.4, CCAGGUGAAUUAAUAGUCUTT against Stk4 0.93, GCAAGAUUUAUCCCAGUCGTT against Rnf2 -1.83, GGAGCUGAGGAAAAAGAUUTT against Uhrf1 -0.993, CCAAUACUACAUAAUGUCUTT against Abcc12 -0.354, CGAGAGUCUAACCAAGUACTT against Arhgdib -1.89, CGACUGGAAUCUAAUAACUTT against Fgf2 0.987, CCUAGGGCUUUAGCUCUGATT against Msc -0.75, GCUAAUGAUUUCCGCUUUGTT against Tyw1 0.367, GCAAUCUCUCCUUUUGUGATT against Olfr1128 0.426, GGCUCAAGCUAUGAAGAGATT against Gstm4 -0.195, GGGACAAUCAACACAAAAUTT against Ythdf3 0.172, CCUUGUUGUGACAAGCUUUTT against Rchy1 -0.362, CCUGAAAGAUAACAAGUGGTT against Rnls 0.0112, CCCACCACUAUUUAUAUGATT against Dlg2 -0.17, AGAGGAAGCUCGAAAACGGTT against Zrsr2 -0.2, GCUCAUAAAACUCCAAAAGTT against Mob4 -0.713, GGCUAAUGGACAAAAAAUUTT against Pacrgl 0.28, GGUGAUGCUGGAAUCUUCCTT against Svop 0.216, GCCUGGAAUCUCUUCAUGUTT against Pde3a 0.679, GCAAACAUGUCAAGUCCGATT against Actl6b 1.07, GGACGAUGUAUUGUUAUUGTT against Lrp10 1.49, GGAAAGGAGAGGUGUGUUCTT against Asb7 0.431, GCUGUGUGGACAAAGUCUGTT against Clec4b1 -0.398, GAUGAAAGCUACAAUGAAGTT against Srpx2 1.67, GCGAAGAGUCAAAUCCAUCTT against Dock8 -1.93, GGAACAAGGAAGUUACAGGTT against Olfr30 -1.06, GGAAAGCUUGGACAUUAAGTT against Rps6kc1 -0.0887, GGUGUAGAAUAGGACAAAUTT against Ntsr2 0.43, GGGAAACUUGAACUUUGAUTT against Rsph1 -1.54, CCUAAAUUAGUAGGACGGUTT against Cdkn1a 0.675, GGUGAAACGGGAUGUUAACTT against Ppargc1b -0.102
